Pf growth 96h: P. falciparum growth inhibition at 96 hour, primary screen for plastid delayed-death inhibitors; P. falciparum luciferase reporter growth, 96 h; actives 6.9% (n = 320,000); Potency, µM (doses to about 28.7 µM), without a hit: at the top dose activity change, negative = inhibition, most hits filed as inhibitors; AID 504834; further: potency means the concentration at half of the fitted maximal effect
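Infected RBCs, 2% Hct / 0.05% parasitemia final; luciferase-reporter P. falciparum; cpd 96 h, 37 C, 5% CO2; luciferase detection reagent; luminescence.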
Pf growth 48h: inhibits P. falciparum growth in the first generation, 48 h | P. falciparum luciferase growth in erythrocytes, 48 h | Potency, µM (highest dose often 28.7 µM), without a hit: top-dose activity change, negative = inhibition, hits mostly inhibitors | actives 5.9% (n = 310,000) | AID 504832; further: potency means the concentration at half of the fitted maximal effect
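First compound was added to culture medium, then infected red cells at 0.1% parasitemia and 2% hematocrit (final). After incubation at 37 C under 5% CO2, luciferase detection reagent was dispensed and light output recorded.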
Lassa entry inh: inhibitors of Lassa virus binding or cell entry; Lassa virus pseudotype entry inhibition, cell reporter; Potency, µM (highest dose often 37.9 µM), inactives show top-dose activity change, negative = inhibition, most hits filed as inhibitors; actives 1.2% (n = 300,000); calls by dose curve; tested in HEK293 cells; further: potency means the concentration at half of the fitted maximal effect; nearly all actives have a fitted effect of over 50% in size
Marburg entry inh: inhibitors of Marburg virus binding or cell entry; Marburg virus pseudotyped entry inhibition, cell reporter; Potency, µM (doses to about 37.8 µM), for the others: at the highest dose activity change, negative = inhibition, most hits filed as inhibitors; actives 1.8% (n = 300,000); calls by dose curve; tested in HEK293 cells; further: potency means the concentration at half of the fitted maximal effect
HCV inhibitor: HCV inhibition; Huh7.5.1 HCVcc-Cre infection, luciferase reporter, 44 h; actives 3.4% (n = 340,000); Potency, µM (top dose mostly 41.8 µM), for the others: top-dose activity change, negative = inhibition, usual class: inhibitors; further: potency means the concentration at half of the fitted maximal effect
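Seed cells (1,000/well) for 4 h; treat with compound and infect with HCVcc-Cre, moi about 0.5. Incubate 44 h, then detect luciferase activity.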
HCMV antiviral: human cytomegalovirus inhibition | activity change, negative = inhibition, % at 57.5 µM | actives 4.5% (n = 410,000) | AID 1259415 | HFF cells, HCMV-luciferase reporter, 72 h; hits give low values; in the data active means activity change below about -60%; inconclusive means no clear call, values can overlap the other calls; inactive means above about -39%
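Screen run at 2 compound doses on HFFs infected with reporter HCMV, MOI 1 PFU/cell. Luciferase activity from cell lysates at 72 h post infection gave inhibition relative to buffer-only and Salinomycin wells.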
An asterisk follows results filed as active; ? = inconclusive; nt = no result shown; ! = not confirmed by another sample; [ ] = dose if it differs, or a comment. An excerpt weighted towards active compounds, which were near 14% of everything screened. Unless noted, the call rests on the fitted dose curve; in most records, active means well fitted inhibition curve with a large enough effect; inconclusive means small, poorly fitted or top-dose-only effect, or another doubt; inactive means no such curve, though single readings can be large or run the other way. On the % scale 0 is the no-effect control and ±100 the full control effect.

SMILES | Pf growth 96h | Pf growth 48h | Lassa entry inh | Marburg entry inh | HCV inhibitor | HCMV antiviral
N#Cc1ccc(/C=N/NC(=O)c2cc(-c3cccs3)nc3ccccc23)cc1 | ? | ? | ? | 6.31µM* | -9.9% | -20.2
CCN(c1ccc(N=Cc2c(O)n(Cc3ccc(OC)cc3)c(=O)c3ccccc23)cc1)C(C)C | 1.47µM* | ? | 12.9% | -4.5%[46.1 µM] | 29.8% | -12.6
CCC[C@@H]1Cc2c(sc3ncnc(N)c23)CO1 | nt | nt | nt | 17.6% | nt | nt
COC(=O)c1cc2sc(C)cc2n1CC(=O)Nc1cccc(SC)c1 | nt | nt | nt | 10.7%[46.1 µM] | nt | 4.7
CCOC(=O)[C@@H]1[C@H]2COc3ccccc3[C@@H]2N2C(=O)N(c3cccc(Cl)c3)C(=O)[C@@]12C | 10.4µM* | -71.4% | nt | nt | -10.4% | -5.2
CC(C)(C)OC(=O)NCCCCCc1cn([C@@H](CO)C(=O)NCCCCCCCCCCC(=O)N2CCN(C(=O)OC(C)(C)C)CC2)nn1 | 2.94µM* | 1.17µM* | nt | nt | ? | -95.3*
O=C(NCCCn1cccn1)c1cc(COc2ccccc2)on1 | nt | nt | nt | nt | nt | -26.5
CCC(C)OC(=O)c1c(N)n(Cc2cccs2)c2nc3ccccc3nc12 (stereo not drawn) | nt | 0.0% | -7.6% | ? | ? | 13.6
CCc1ccccc1N(C(=O)c1snc(C(N)=O)c1N)C(C(=O)NCC1CCCO1)c1ccc(N(C)C)cc1 (stereo not drawn) | 159.5% | ? | ? | -1.0%[46.1 µM] | 8.0% | ?
Cc1onc(-c2c(Cl)cccc2Cl)c1/C(N)=N/OC(=O)N(C)C | ? | ? | 11.8%[46.1 µM] | 17.3%[46.1 µM] | 19.9% | 14.2
COc1cc2c(c(OC)c1OC)C(c1ccc(C)cc1)CC(=O)O2 (stereo not drawn) | nt | nt | nt | nt | 10.0% | 16.4
CC(C)=CCc1cc([C@@H]2CC(=O)c3ccc(O)c(CC=C(C)C)c3O2)ccc1O | nt | nt | nt | nt | ? | -30.3
COC(=O)[C@H](Cc1ccccc1)NC(=O)c1ccc2ccccc2n1 | 215.4% | 206.6% | 8.8% | 13.7%[46.1 µM] | 14.1% | -20.4
CC(C)N=C(NS(=O)(=O)c1ccccc1)C(Cl)(Cl)Cl | ? | ? | ? | ? | ? | -98.2*
CCN(CC(=O)Nc1ccc(NC(C)=O)cc1)C(=O)Cc1cccc2ccccc12 | 2.8% | 1.1% | ? | 6.0% | 26.2% | -11.4
COc1cccc(N/C(=N/C(=S)Nc2ccc(C)cc2C)Nc2nc(C)cc(C)n2)c1 | 3.29µM* | 4.15µM* | -9.7% | ? | ? | 0.6
O=C(Nc1cc(S(=O)(=O)N2CCOCC2)ccc1N1CCCCC1)c1cc(-c2ccccn2)nc2ccccc12 | ? | -27.5% | -7.1% | -15.7%[46.1 µM] | -1.8% | -13.3
O=c1cc2c(nn1Cc1c(Cl)cccc1Cl)-c1ccccc1CC2 | 5.22µM* | nt | 0.3% | ? | 25.1µM* | -23.8
CNC(C)Cc1ccc(OC)cc1 (stereo not drawn) | nt | nt | nt | nt | nt | 4.0
Cc1ccccc1N(C(=O)c1snc(C(N)=O)c1N)C(C(=O)NCC1CCCO1)c1ccc(N(C)C)cc1 (stereo not drawn) | ? | 1.65µM* | ? | -25.3%[46.1 µM] | -1.3% | 3.6
Cc1ccc(NC(=O)Nc2ccc3nc(N4CCN(C)CC4)cc(C)c3c2)cc1C | nt | nt | ? | nt | nt | -100.1*
CCOc1ccc(C(=O)Nc2nc(C)c(C(=O)OC)s2)cc1 | 125.4% | 86.4% | 24.2%[46.1 µM] | ? | 17.8µM* | 21.3
O=C(/C=C\c1ccco1)Nc1cc([N+](=O)[O-])ccc1F | 32.1% | 49.7% | ? | ? | 3.2% | -87.2*
Cc1ccc(S(=O)(=O)N2CCOCC2)cc1NC(=O)c1cc2ccccc2oc1=O | nt | nt | 7.2%[46.1 µM] | 11.6%[46.1 µM] | 8.4% | -101.4*
O=C(Cc1cccc2ccccc12)N/N=C/c1ccc(F)cc1 | ? | ? | -15.3% | 1.8% | 7.4% | -17.9
SMILES | Pf growth 96h | Pf growth 48h | Lassa entry inh | Marburg entry inh | HCV inhibitor | HCMV antiviral
Cc1ccc(NC(=O)c2cc([N+](=O)[O-])ccc2NCc2cccnc2)cc1Cl | 2.08µM* | 5.86µM* | ? | ? | ? | 11.7
CCCN1CCc2cc(O)cc3c2[C@H]1Cc1ccc(O)c(O)c1-3 | nt | nt | -36.7% | 35.5µM*! | ? | -6.7
Cn1c(-c2cccc(C(F)(F)F)c2)cc2cnc(Nc3ccc(Oc4ccccc4)cc3)cc21 | nt | nt | nt | nt | nt | -15.5
Cc1ccc([C@H]2N[C@]3(CCCN(Cc4ccc(F)cc4)C3=O)[C@H]3C(=O)N(Cc4ccccc4)C(=O)[C@@H]23)cc1 | nt | nt | nt | nt | nt | -5.7
CCOC(=O)[C@@H]1[C@H]2COc3cc(OC)ccc3[C@H]2N2C(=O)N(c3cccc(Cl)c3)C(=O)[C@]12C | ? | ? | nt | nt | -11.0% | nt
CCOC(=O)C1CCN(C(=O)Cn2nc(C)n3c(cc4sccc43)c2=O)CC1 | nt | nt | nt | -4.0%[46.1 µM] | nt | -14.6
CCOC(=O)c1c(C)n(C)c2ccc(O)c(CN3CCC(C)CC3)c12 | 10.4µM* | ? | ? | 11.2µM* | ? | nt
CS(=O)(=O)NCCNc1ccc(C(F)(F)F)cc1[N+](=O)[O-] | 3.0% | 13.9% | nt | nt | -0.8% | -15.2
COc1ccc(NC(C)=O)cc1NC(=O)c1cccn(Cc2ccccc2)c1=O | nt | nt | 12.3%[46.1 µM] | nt | nt | 0.6
CC1=C(C(=O)Nc2cccc(C(=O)NC3CCCCC3C)c2)SCCO1 (stereo not drawn) | 9.28µM* | -11.5% | nt | nt | ? | -38.7
CCCCN(CC)CCNC(=O)c1cn(C)c(=O)c2c1c1ccccc1n2C | 0.5% | -6.3% | ? | -34.9%[46.1 µM] | 7.1% | -62.2*!
Cc1ccc(C(C)C)c(OCC(=O)Nc2ccc3c(c2)nc(CCNC(=O)c2ccco2)n3C)c1 | nt | nt | 19.1%[46.1 µM] | 11.7%[46.1 µM] | nt | 0.9
O[C@@H]1C[C@H](c2ccc(Cl)cc2)N(Cc2cccs2)C[C@H]1n1cc(C2CC2)nn1 | nt | nt | nt | nt | nt | -12.5
O=C(c1cc(F)ccc1F)C1CCCN(Cc2cccn2-c2ccccn2)C1 (stereo not drawn) | ? | ? | nt | nt | 6.0% | -32.4
CC1C=CCC2C(=O)N(c3ccccc3OC(=O)c3ccco3)C(=O)C12 (stereo not drawn) | -9.1% | 40.3% | nt | nt | 6.6% | -5.5
COc1ccc(C2=Nn3c(nnc3-c3ccccc3OC)SC2)cc1OC | 3.7µM*! | 10.4µM* | ? | ? | ? | -96.9*
CCOC(=O)N1CCN(C(=O)/C(=C/c2cccc3ccccc23)NC(=O)c2ccc(OC)cc2)CC1 | 9.28µM* | 13.1µM* | ? | -14.9% | ? | 3.5
COC(=O)c1ccc(COc2ccccc2/C=C(\C#N)C(=O)Nc2ccc(C)cc2C)cc1 | -18.8% | 9.3% | -10.9%[46.1 µM] | ? | 4.8% | -28.0
O=C(Nc1ccccc1-c1ccccc1)c1cccc([N+](=O)[O-])c1 | 9.28µM* | ? | 10.2% | ? | ? | -23.5
O=c1[nH]c2ccccc2n1C1CCN(C(c2cccs2)c2nnnn2-c2ccc3c(c2)OCCO3)CC1 (stereo not drawn) | nt | nt | nt | nt | nt | -80.0*

High-throughput results from PubChem BioAssay.
